DT40 TDP1 CPT = growth inhibition of DT40 Tdp1-/-;hTDP1 cells with camptothecin (screen for TDP1 inhibitors) | 420,000 compounds, 12% hits | Potency, µM (series often up to 46.2 µM), inactives show at the highest dose activity change, negative = growth inhibition, usual class: inhibitors | AID 686979 | chicken DT40 Tdp1-/-;hTDP1 cells + 20 nM CPT, ATP luminescence, 48 h; also: potency is read from the fitted curve at half-maximal effect; nearly all actives have a fitted effect of over 55% in size
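Chicken DT40 Tdp1-/- cells complemented with human TDP1, 400 cells/well, exposed to compounds plus 20 nM camptothecin for at least 48 h at 37 C; viability read as ATP content by CellTiter-Glo luminescence.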
DT40 TDP1 no CPT = qHTS for Inhibitors of human tyrosyl-DNA phosphodiesterase 1 (TDP1): qHTS in cells in absence of CPT | DT40 Tdp1-/- hTDP1 cells, no CPT, ATP luminescence, 48 h | Potency, µM (series often up to 46.2 µM), for the others: at the top dose activity change, negative = growth inhibition, usual class: inhibitors | 420,000 compounds, 15% hits | AID 686978, 2013; also: potency is read from the fitted curve at half-maximal effect; nearly all actives have a fitted effect of over 55% in size
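Chicken DT40 Tdp1-/- cells complemented with human TDP1, screened without camptothecin (DMSO vehicle only), 400 cells/well. Compounds pin-transferred, cells incubated at 37 °C for at least 48 hr. Growth read as ATP-dependent luminescence (CellTiter-Glo, 30 min at RT).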
IL-1B inflam inh = inhibitors of inflammasome signaling (IL-1 beta secretion). THP-1 LPS/ATP IL-1B secretion, AlphaLISA, 16 h; stronger effect = lower value. activity change, % at 57.5 µM. 360,000 compounds, 4.7% hits; in the data active = activity change below about -50%; inconclusive = mostly about -30% to -49%
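Secreted IL-1B measured by AlphaLISA bead assay after 16 h compound exposure of THP-1 cells; compounds (final up to 57.5 uM) added 1 h before LPS (250 ng/mL) and ATP (1.25 mM) stimulation; lower signal means less secretion.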
HT1080-NT tox = kills 2HG-producing HT-1080-NT fibrosarcoma cells; HT-1080-NT fibrosarcoma viability, CellTiter-Glo ATP luminescence, 48 h; Potency, µM (highest dose often 46.1 µM), for inactives: at the top dose activity, negative = less viability, hits mostly cytotoxic; 360,000 compounds, 1.6% hits; AID 686970;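 also: NT is the 2HG producing partner of a matched IDH1 knockdown line; potency is read from the fitted curve at half-maximal effect; 0% = DMSO-treated cells and -100% = media-only wells without cells; nearly all actives have a fitted effect of over 55% in size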
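Luminescent CellTiter-Glo readout after 48 hours of compound exposure at 37 degrees C defined viability of HT-1080-NT cells. Activity was normalized to DMSO wells and cell-free media wells; concentration-response curves were fitted and assigned curve classes.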
HT1080 IDH1KD tx = toxicity to HT-1080 IDH1 knockdown cells (counter line); 360,000 compounds, 2% hits; AID 686971; Potency, µM (top dose mostly 46.1 µM), for inactives: at the top dose activity, negative = toxicity, hits mostly cytotoxic; HT-1080 IDH1 knockdown viability, ATP luminescence, 48 h;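 also: potency is read from the fitted curve at half-maximal effect; 0% = DMSO wells and -100% = cell-free medium wells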
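In this qHTS, HT-1080 cells depleted of IDH1 are exposed for 48 h at 37 °C to compound titrations. Toxicity is scored from CellTiter-Glo luminescence, with DMSO as full viability and medium alone as none.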
* marks the source's active call; other numbers are inactive results; ? = inconclusive; / = no result shown; ! = repeats disagree; [ ] = dose if it differs, or a comment. A selection: hits, their analogues and other compounds. The true share with any hit is near 19%. Unless noted, calls follow the shape of the dose curve; as a rule, active = well fitted curve in the direction sought with a large enough effect; inconclusive = small, poorly fitted or top-dose-only effect, or another doubt; inactive = no such curve, though single readings can be large; an effect the other way counts as inactive or inconclusive. Unless noted, % is scaled to controls: 0 for no effect and ±100 for the full control effect.

SMILES	DT40 TDP1 CPT	DT40 TDP1 no CPT	IL-1B inflam inh	HT1080-NT tox	HT1080 IDH1KD tx
Cc1cc(N2CCN(C)CC2)nc2ccc(NC(=O)Nc3ccccc3Br)cc12	21µM*	15µM*	/	/	/
COc1cc(OC)cc(C(=O)NNC(=S)NCc2ccco2)c1	-21%	-23%	8	18%	18%
CN1CCN(C(=O)c2cc(-c3cccc(Cl)c3)on2)CC1	-9%	-29%	1	0%	1%
COC(=O)c1ccc(CN2CCOc3ccc(C(O)c4cccnc4)cc3C2)cc1 (stereo not drawn)	3%[9.04 µM]	-17%	/	/	/
CCOC(=O)c1nc(C)n(-c2cc(Cl)ccc2Cl)n1	-4%	-7%	-12	-1%	0%
CCN(C(=O)COc1ccc(C(C)=O)cc1)c1cccc2ccccc12	15µM*	?	?	-14%	-1%
CCOC(=O)c1cc(-c2ccc(C)cc2)n(CCC(=O)Nc2ccc(OC)c(OC)c2)c1C	?	18µM*	/	/	/
COc1ccc(CC(=O)NCc2ccc3c(c2)CCN3C(=O)c2ccc(C)cc2)cc1OC	13µM*	12µM*	/	/	/
CC(OC(=O)c1cccc(-n2cnnn2)c1)C(=O)Nc1ccc(F)c(F)c1F (stereo not drawn)	?	?	12	3%	0%
CCN(CC)c1nc(Oc2ccc(C(=O)OC)cc2)nc(N2CCOCC2)n1	?	?	-28	-2%	-24%
Cc1cccc(N(CC(=O)Nc2ccccc2C(F)(F)F)S(=O)(=O)c2ccccc2)c1C	16µM*	15µM*	/	/	/
O=c1c2ccccc2nc(COc2ccccc2)n1/N=C/c1ccc(O)c(O)c1	15µM*	10µM*	-27	4%	-12%
COc1ccc(CCNC(=O)Cn2nc(C)n3c(cc4cc(F)ccc43)c2=O)cc1OC	4%	5%	/	/	/
Cc1ccc(S(=O)(=O)N(C)C)cc1NC(=O)C(C)OC(=O)C1CCCC1 (stereo not drawn)	-18%	-6%	6	2%	1%
CC(C)=CCCC1(C)C=Cc2c(c(C)cc3c2[nH]c2cc(O)ccc23)O1 (stereo not drawn)	?	16µM*	-74*	?	?
CCc1nnc(NC(=O)c2ccc3ccccc3n2)s1	?	18µM*	34	-14%	-5%
Cc1cccc(N2CCN(C(=O)C3CCN(S(=O)(=O)c4ccc5c(c4)oc(=O)n5C)CC3)CC2)c1C	4.6µM*	3.7µM*	/	/	/
Cc1cccc(-c2oc3ccccc3c2C#CCCO)c1	?	?	-26	7%	16%
COc1ccc(-c2cnc3n2CCCCC3)cc1	?	23µM*	-14	0%	-6%
COc1ccc(CCNC(=S)NCCc2ccc(OC)c(OC)c2)cc1OC	?	?	10	2%	-2%
CCN(CC)C(=O)c1cccc(-c2csc(C(C)(O)c3cccc(OC)c3)n2)c1 (stereo not drawn)	18µM*	23µM*	-15	-4%	?
COc1ccc(-c2csc(NC(=O)COC(=O)c3ccco3)n2)cc1	23µM*	?	-11	-9%	5%
CCCCC(NC(C)=O)c1nc2ccccc2n1CCCC (stereo not drawn)	4.1µM*	2.1µM*	-17	15%	15%
CCOc1ccccc1CNCc1c(C(=O)O)n(Cc2ccc(F)cc2)c2cc(C)ccc12	13µM*	5.8µM*	/	/	/
CC(=O)c1cccc(-c2ccnc3c2CC(C(=O)Nc2cccc(OC(F)(F)F)c2)O3)c1 (stereo not drawn)	-4%	?	-6	?	16µM*
SMILES	DT40 TDP1 CPT	DT40 TDP1 no CPT	IL-1B inflam inh	HT1080-NT tox	HT1080 IDH1KD tx
COc1ccc(S(=O)(=O)N2CCCCC2)cc1NC(=O)Cc1sc(C)nc1-c1ccc(F)cc1	?	?	-14	-2%	-13%
CCOc1cccc(-c2nnc3sc(C4CCCCC4)nn23)c1	?	?	?	-2%	-7%
CCC(=O)NC(=S)NNC(=O)c1ccc(NC(=O)c2ccccc2)cc1	5.8µM*	7.3µM*	-10	1%	-5%
Cc1ccsc1C1NC(=O)c2ccccc2N1 (stereo not drawn)	?	?	34	-30%	?
Nc1c2c(nc3ccccc13)CSCC2	7%	?	-10	-3%	7%
Cc1cc(C)cc(NC(=O)CSc2oc(-c3cccs3)nc2S(=O)(=O)c2ccccc2)c1	21µM*	5.8µM*	/	/	/
CCOC(=O)N1CCN(C(=O)c2ccc3c(c2)N=C(C)c2cc(Cl)ccc2S3)CC1	?	12µM*	-10	25%	2%
N#CC(C(=O)NCCc1ccccc1)c1nc2ccccc2nc1N1CCCCC1 (stereo not drawn)	21µM*	-27%	-3	-1%	-2%
CCc1ccc(-n2c(SCC(=O)NC(C)CC)nc3n[nH]c(C)c3c2=N)cc1 (stereo not drawn)	5.8µM*	5.2µM*	/	/	/
COC(=O)c1cn(NC(=O)c2cnccn2)c(=O)c2ccccc12	7.3µM*	7.3µM*	170	?	?
CSC1=C(C#N)C(=O)NC(c2ccc(Cl)cc2)S1 (stereo not drawn)	?	16µM*	?	-2%	-4%
CCC(=O)N1CCN(c2ccc(OC)cc2[N+](=O)[O-])CC1	-6%	-19%	-13	4%[9.24 µM]	-19%
C=C1CCN([C@@H](CC(C)C)C(=O)NCc2ccc(OC)cc2)S(=O)(=O)c2ccccc21	?	23µM*	6	9%	2%
CC(=O)Nc1ccc(C(=O)N2CCc3cc4c(cc3C2C)OCCCO4)cc1 (stereo not drawn)	?	18µM*	11	-5%	-12%
CCC(Sc1nc2ccccc2c2nc(CCc3c(C)n[nH]c3C)nn12)C(=O)Nc1ccc(F)cc1 (stereo not drawn)	?	-14%	/	/	/
COc1ccc(-c2csc3ncnc(N4CCN(Cc5ccccc5)CC4)c23)cc1	?	?	-3	1%	0%
CCCCn1c(SCc2cccc([N+](=O)[O-])c2)nc2ccsc2c1=O	?	23µM*	-20	0%	2%
Cc1ccc(C(=O)N2c3ccccc3OCC2C)cc1 (stereo not drawn)	-9%	-13%	0	1%	1%
COc1ccc(-c2ccnc(-n3ncc(C(=O)NCc4cccnc4)c3C3CC3)n2)cc1F	-9%[9.04 µM]	16µM*	/	/	/
COc1cc(OC)nc(Oc2ccccc2C(=O)Oc2ccccc2Cl)n1	-15%	-17%	6	9%	0%
CCCCCCn1c(=O)c(-c2ccccc2)c(O)c2ccccc21	13%	-22%	10	-13%	-6%
